# An excerpt weighted towards active compounds, which were near 12% of everything screened.
# SARS PLP yeast = qHTS of Yeast-based Assay for SARS-CoV PLP; S. cerevisiae expressing SARS-CoV PLpro, growth rescue; Potency, µM (series often up to 32.9 µM), without a hit: at the top dose activity, positive = growth rescue, most hits filed as activators; hit rate 0.19% among 330,000; AID 485353, 2010; note: potency is the fitted concentration of half-maximal effect; 0% is about no effect; nearly all actives have a fitted effect of over 55% in size
# Cycloheximide cs = Cycloheximide Counterscreen for Small Molecule Inhibitors of Shiga Toxin. hit rate 12% among 300,000. AID 2314, 2010. max response, %. cell reporter, cycloheximide protein synthesis inhibition counterscreen; in the data active = max response mostly above about 13%, no sharp cut-off; inactive = mostly below about 14%; note: read at 38.3 µM for the half of the compounds with a filed dose; 0% is about no effect
# Shiga inhibitor = A qHTS for Small Molecule Inhibitors of Shiga Toxin; hit rate 9.2% among 290,000; AID 2315, 2010; Vero cells, Shiga toxin protein synthesis inhibition reporter; inhibition, % at 38.7 µM; in the data active = inhibition mostly above about 28%, no sharp cut-off; inactive = mostly below about 43%; note: 0% is about no effect
# NS1 inh = qHTS Assay for Inhibitors of Influenza NS1 Protein Function | AID 2326, 2010 | Potency, µM (highest dose often 46.1 µM), for inactives: at the top dose activity, positive = more growth | hit rate 0.4% among 270,000; note: potency is the fitted concentration of half-maximal effect; actives are rising curves; nearly all actives have a fitted effect of over 50% in size
#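 In this qHTS, NS1 from influenza A is expressed in budding yeast, where it slows growth. Cells are switched from glucose to 2% galactose medium (pH 6.0, -URA), treated with compound, and growth recovery is read at OD600.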
# Numbers without * were called inactive; ? = inconclusive; · = no result shown. Unless noted, calls come from the whole dose curve.
SMILES,SARS PLP yeast,Cycloheximide cs,Shiga inhibitor,NS1 inh
Cc1ccc(C(=O)c2cnc3cc4c(cc3c2S(=O)(=O)c2ccccc2)OCCO4)cc1,-8%,68*,100*,?
Nc1ccc(-c2nc3ccc(N)cc3[nH]2)cc1,-7%,24*,40,·
CCOc1ccc(CCNC(=O)CSc2n[nH]c(N)n2)cc1OCC,7%,-4,2,18%
CC(NC(=O)NC(=O)c1ccc(Cl)cc1Cl)C1CC1 (configuration not stated),-3%,39*,167*,·
CCC(C)(O)c1[nH]c2ccc(C(=O)OC)cc2c1C (configuration not stated),1%,22*,34*,-24%
COCC(=O)Nc1ccc(OC)c(Cl)c1,0%,-2,3,-3%
CC(C)N(c1ccccc1)c1ccc(NC(=O)COC(=O)CCN2C(=O)c3cccc([N+](=O)[O-])c3C2=O)cc1,-11%,-1,-5,?
CC(=O)C1[C@H](N(C)C)CC2C3CC=C4CC(O)CC[C@]4(C)C3CC[C@@]21C (some centres not stated),0%,-2,-8,8%
O=C(Nc1cccc(Cl)c1)c1cnccn1,-9%,16*,·,-36%
Cc1cc(Cl)ccc1NC(=S)NCCC(c1ccccc1)c1ccccc1,3%,11*,-5,?
CCCCCCNC(=O)CNC(=S)N(Cc1cccs1)C1CCCCC1,-8%,-1,-3,-4%
CCOc1ccc(-c2nc(-c3ccccc3C)no2)cc1,-5%,68*,96*,-6%
O=C(C1=NN(c2ccccc2)C2C(=O)N(c3ccccc3)C(=O)C12)c1ccccc1 (configuration not stated),-17%,0,-10,?
CCOC(=O)Cn1nc(NC(=O)c2cc(OC)cc(OC)c2)cc1C,4%,5,-9,23%
Cc1ccc(NC(=O)Nc2ccc(F)cc2F)c(OC(F)F)c1,1%,-3,17,·
O=C(Nc1ccc2nc3n(c(=O)c2c1)CCCC3)c1ccccc1F,-2%,31*,70*,-10%
CC(C)N(C(=O)CN1C(=O)NC(c2ccccc2)(c2ccccc2)C1=O)C(C)C,3%,-5,3,6%
N#C/C(=C\c1ccc(OC(=O)c2ccc(Cl)s2)cc1)c1nc2ccccc2[nH]1,-3%,50*,17*,-24%
O=C(c1cccc2ccccc12)C1CCCN(C(=O)CCCn2cncn2)C1 (configuration not stated),0%,10,12,-3%
CCCCOc1ccc(C(=O)N=c2sccn2C)cc1OC,-6%,44*,65*,-31%
CCC(C(=O)OCC(=O)c1ccc2c(c1)NC(=O)CO2)c1ccccc1 (configuration not stated),-8%,10,-10,·
O=C(CCc1nc2ccccc2c(=O)[nH]1)NNC(=O)c1cccc(Cl)c1,-1%,·,·,·
Cc1ccc(S(=O)(=O)N2CCOC2CNC(=O)C(=O)NCc2ccncc2)cc1 (configuration not stated),-2%,-2,12,2%
CCC1CCCCN1C(=O)COC(=O)c1cc2ccccc2cc1O (configuration not stated),-5%,50*,80*,-40%
Cc1cc(C)cc(Nc2ccc(C(=O)O)cc2N)c1,17%,52*,48*,24%
SMILES,SARS PLP yeast,Cycloheximide cs,Shiga inhibitor,NS1 inh
c1ccc(-c2cccc(-c3ccccc3)n2)cc1,0%,48*,54*,2%
Cc1cc2ncn(CC(=O)O)c2cc1C,·,·,·,-3%
COc1ccc(-c2nonc2NC(=O)c2ccco2)cc1OC,3%,1,-8,9%
CCCNC(=O)c1cccc(C(F)(F)F)c1,7%,-7,-21,3%
CCN(CC)c1ccc(C(=S)NC2CCCCC2)cc1,0%,24*,76*,-8%
CCN1C(=O)/C(=C\N(C(C)=O)c2ccccc2)OC1=S,-58%,32*,31*,-16%
CN1COc2ccc3ccccc3c2C1,-3%,18*,4,·
Cc1ccc(Nc2ccc(C(=O)O)cc2N)cc1,-9%,22*,52,5%
O=C(O)[C@@H]1[C@@H]2C[C@H]([C@@H](Br)[C@H]2N2C(=O)CCC2=O)[C@@H]1C(=O)O,·,·,·,15%
CCc1ccc(OCc2nnc(NC(=O)c3cccs3)s2)cc1,-6%,-2,-10,-4%
C[C@@H]1C[C@@H]2[C@H]([C@H]3C=C(COC(=O)c4ccccc4)[C@@H](O)[C@]4(O)[C@@H](O)C(OC(=O)c5ccccc5)=C[C@@]14C3=O)C2(C)C,·,17,24*,·
Cc1cccc(NC(=O)[C@H](Cc2c[nH]c3ccccc23)NC(=O)[C@@H]2Cc3ccccc3CN2)c1,-9%,14*,16,14%
COc1ccc(NC(=O)c2ccc(C(=O)c3ccccc3)o2)cc1,3%,30*,28,-10%
C#CCSc1nnc(-c2sc(-c3ccccc3)nc2C)n1C,1%,18*,18,-16%
CCc1cc(=O)oc2c3c(cc(OCC(=O)NCc4ccco4)c12)OC(C)(C)CC3,0%,33*,34*,-2%
COc1ccccc1N1CCN(/N=C/C(Cl)=C/c2ccccc2)CC1,-4%,33*,81*,0%
CNC(=O)NC(=O)CSc1nc2sccc2c(=O)n1-c1ccccc1,-2%,-2,-11,4%
C/C(=N\Nc1ccccc1[N+](=O)[O-])c1ccc(N2CCOCC2)cc1,-1%,21*,86*,20%
COc1ccccc1NC(=O)CSc1nc(SC)ns1,-5%,7,16,-12%
O=C(NCc1ccc(F)cc1)c1cc(-c2cccs2)on1,-6%,26*,25,-11%
O=C(Nc1ccc2nc(-c3ccccn3)[nH]c2c1)C1CCCCC1,-9%,36*,57*,-8%
Cc1cc(C)nc(-n2nc(C)c(Sc3ccc(F)cc3)c2N)n1,-24%,39*,100*,-227%
C(=N\Nc1ccccn1)/c1c[nH]c2ccccc12,-1%,30*,89*,3%
CCOC(=O)N1CCN(C(=O)CSCc2ccccc2C)CC1,8%,37*,60*,-4%
CC1CN(C(=O)C2CCCC2)C(C)CN1C(=O)C1CCCC1 (configuration not stated),-11%,2,-23,3%
SMILES,SARS PLP yeast,Cycloheximide cs,Shiga inhibitor,NS1 inh
CC(C)CCNC(=O)CN(C(=O)CCC(=O)Nc1nccs1)C1CCCCC1,-6%,-2,-9,-2%
CCOc1ccccc1NC(=O)Nc1cccc(S(N)(=O)=O)c1,2%,11,2,-3%
CCCC(C(=O)NCCC(C)C)N(Cc1ccc(OC)cc1)C(=O)c1snc(C(N)=O)c1N (configuration not stated),6%,-1,-2,9%
CN(C)C=NC(=O)c1cc(C(=O)c2ccc(Cl)cc2Cl)c[nH]1,1%,16,28,6%
Nc1[nH]n(-c2ccccc2)c(=O)c1N=Nc1ccc2c(c1)OCO2,-1%,36*,121*,0%
O=S(=O)(c1ccc(F)cc1)N1CCN(c2nc(-c3cccc(Br)c3)nc3ccccc23)CC1,·,4,24,·
O=C(Nc1nc2ccccc2s1)c1c(F)cccc1Cl,1%,38*,91*,-1%
Cc1cc(C)c(NC(=S)N(C)C)c(C)c1,-1%,-3,-3,-5%
CCn1c(COc2ccc(C)cc2)nnc1SCC(=O)Nc1ccc2c(c1)OCCO2,13%,11,4,4%
Cc1cc(C)cc(OCCn2nnc3ccccc32)c1,1%,47*,58*,-12%
C/C(=N\NC(=O)c1ccc(O)cc1O)c1cccnc1,4%,40*,73*,20%
O=C(Nc1ccc([N+](=O)[O-])cc1)Nc1nc(-c2ccc(Cl)s2)cs1,-16%,3,20,28%
